SMN2 splice enh: qHTS Assay for Enhancers of SMN2 Splice Variant Expression | HEK293 SMN2-luciferase splicing reporter, luminescence, 30-36 h | 2.8% of 210,000 active | AID 1458, 2008 | Potency, µM (series often up to 46.1 µM), for inactives: top-dose activity change, positive = activation, actives largely listed as activators; also: % of control where 0% means no effect; nearly all actives have a fitted effect of over 55% in size
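HEK293 cells carry an SMN2 […]–luciferase reporter in which exon 7 inclusion puts luciferase in frame. Cells were plated 10-12 h before compound addition, then incubated 30-36 h at 37C. ONE-Glo luminescence was read; sodium butyrate at 4.5 mM final served as control.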
ELG1 genotox: qHTS screen for small molecules that induce genotoxicity in human embryonic kidney (HEK293T) cells expressing luciferase-tagged ELG1. 1.3% of 330,000 active. Potency, µM (highest dose often 46 µM), without a hit: at the top dose activity change, positive = activation, hits mostly activators. AID 504466, 2011. HEK293T ELG1-luciferase reporter, luminescence, 16 h; also: % of control where 0% means no effect; nearly all actives have a fitted effect of over 60% in size
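Genotoxicity was scored as increased ELG1-luciferase reporter signal, measured by ONE-Glo luminescence (30 min, room temperature). Compound or vehicle exposure of the HEK293T reporter cells lasted 16 hr at 37°C.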
NPC1 prom act: qHTS Assay for NPC1 Promoter Activators; Potency, µM (series often up to 9.22 µM), for the others: at the highest dose activation, hits mostly activators; 2.4% of 320,000 active; Huh7 NPC1 promoter luciferase reporter, 24 h; also: % of control where 0% means no effect; nearly all actives have a fitted effect of over 60% in size
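Quantitative HTS used a cell-based reporter: Huh7 cells stably bearing the NPC1 promoter upstream of luciferase were treated with compounds for 24 h, and promoter activation was read as luminescence.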
Rab9 promoter act: qHTS Assay for Rab9 Promoter Activators | Huh7 Rab9 promoter-luciferase reporter, luminescence, 24 h | Potency, µM (titrated, usually from 9.22 µM), for the others: at the highest dose activation, negative = inhibition, actives largely listed as activators | 2.8% of 320,000 active; also: % of control where 0% means no effect; nearly all actives have a fitted effect of over 60% in size
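Measured in stably transfected Huh7 cells bearing a Rab9 promoter–luciferase construct: 24 h compound treatment at 37 °C, followed by luminescence detection.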
FLuc counter: qHTS profiling assay for firefly luciferase inhibitor/activator using purifed enzyme and Km concentrations of substrates (counterscreen for miR-21 project); Luciferin 4-monooxygenase (Photinus pyralis), P08659; 6.9% of 360,000 active; Potency, µM (series often up to 57.5 µM), inactives show at the top dose activity change, negative = inhibition, actives largely listed as inhibitors; purified FLuc, Km substrates, luminescence inhibition;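 also: plate controls were vehicle for no effect and reference inhibitor for full effect; nearly all actives have a fitted effect of over 55% in size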
Target sequence (P08659 whole entry, looked up): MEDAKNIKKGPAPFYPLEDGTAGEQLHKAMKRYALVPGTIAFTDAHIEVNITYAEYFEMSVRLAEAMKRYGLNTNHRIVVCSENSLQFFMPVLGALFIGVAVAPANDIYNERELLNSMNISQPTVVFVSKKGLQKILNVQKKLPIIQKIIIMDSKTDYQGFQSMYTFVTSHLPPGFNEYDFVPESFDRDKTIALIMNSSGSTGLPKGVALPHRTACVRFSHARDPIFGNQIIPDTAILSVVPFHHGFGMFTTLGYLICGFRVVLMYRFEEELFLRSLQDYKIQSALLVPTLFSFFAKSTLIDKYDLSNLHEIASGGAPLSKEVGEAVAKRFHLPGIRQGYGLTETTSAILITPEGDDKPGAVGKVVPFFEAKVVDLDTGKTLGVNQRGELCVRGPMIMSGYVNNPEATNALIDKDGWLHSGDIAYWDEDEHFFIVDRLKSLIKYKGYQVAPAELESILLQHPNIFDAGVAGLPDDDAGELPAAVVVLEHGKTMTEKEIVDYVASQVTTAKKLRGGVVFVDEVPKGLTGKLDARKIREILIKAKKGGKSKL
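Biochemical qHTS of compounds, final roughly 60 µM downward over six points, against 10 nM purified firefly luciferase using Km concentrations of substrates (10 uM D-luciferin, 10 uM ATP) in Tris acetate pH 7.5 buffer; luminescence output.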
The depositor's hits bear a star; ? = inconclusive; . = no result shown; [ ] = dose if it differs, or a comment. This is a sample that favours compounds with a hit; in the whole collection about 7.4% have one here. Calls follow the shape of the dose curve; as a rule, active = well fitted curve in the direction sought with a large enough effect; inconclusive = small, poorly fitted or top-dose-only effect, or another doubt; inactive = no such curve, though single readings can be large; an effect the other way counts as inactive or inconclusive. Potency is read from the fitted curve at half-maximal effect.

SMILES	SMN2 splice enh	ELG1 genotox	NPC1 prom act	Rab9 promoter act	FLuc counter
COc1ccc(Cn2c(=O)c3ccccc3n3c(-c4ccc(C)cc4)nnc23)cc1	.	.	.	.	-0.8%
Cc1cc(C)cc(C(=O)Nc2cc3c4c(c2)CC(=O)N4CCC3)c1	.	3.2%	-6.3%	-3.6%	7.4%
CCC/C(=N\NC(=O)c1csc(C)c1C)c1cccs1	15.8µM*	10.3µM*	?	3.16µM*	4.78µM*
Cc1ccc(C(=O)Oc2cc(C)n(C)c(=O)c2)cc1	-15.1%	-2.2%	-7.1%	-2.8%	15.1µM*
CCn1c2ccccc2c2nc3cc(OC)c(OC)cc3nc21	.	-1.8%	-2.0%	14.8%	8.49µM*
COc1cccc(CSCC(=O)NCCc2ccccc2)c1OC	.	-0.1%	-2.8%	-5.7%	-0.3%
c1csc(CSc2nc3ccccc3s2)c1	?	14.6µM*	?	3.55µM*	4.78µM*
O=C(NCCc1ccc(Cl)cc1)c1ccc2nccnc2c1	.	15.8%	2.24µM*	3.98µM*	10.7µM*
O=C(Nc1ccc(-c2cn3ccsc3n2)cc1)C1CCCC1	?	1.84µM*	3.98µM*	3.16µM*	1.35µM*
CN(C(=O)c1ccccc1C(=O)OCC(=O)c1ccccc1)c1ccccc1	.	1.2%	-2.3%	-7.8%	?
O=C1c2ccccc2-c2nnc(-c3ccccc3)cc21	?	9.3%	1.26µM*	0.562µM*	0.477µM*
Clc1ccc2nc(Nc3ccccc3Cl)nc(-c3ccccc3)c2c1	-0.3%	.	.	.	0.9%
O=C1c2cccc3cccc(c23)C(=O)N1Cc1ccco1	0.5%	1.3%	-0.2%	-5.7%	-0.8%
COC(=O)c1cc(C)sc1NC(=O)CN1CCN(C(=O)C2CCCO2)CC1 (configuration not stated)	.	-19.5%	-38.7%	-42.8%	0.849µM*
Cn1c(SCC(=O)N2CCCc3ccccc32)ncc(C(=O)Nc2ccc(Cl)cc2)c1=O	.	.	.	.	-19.5%
Cc1cccc(C(=O)O/N=C2\CCS(=O)(=O)c3sccc32)c1	-7.8%	0.5%	4.5%	3.0%	3.38µM*
Cc1ccc2[nH]c(=O)c3cc(C(=O)NC(C)C)sc3c2c1	.	5.3%	-12.0%	1.9%	-2.3%
COc1ccc(C(=O)/C=C2/C(=O)Nc3ccccc32)cc1OC	.	6.6%	-0.9%	-0.8%	-13.7%
COc1ccc(OC)c2sc(N3CCN(C(=O)c4ccc([N+](=O)[O-])s4)CC3)nc12	.	-12.5%	9.9%	13.8%	-5.1%
COc1cccc(C(=O)Nc2nnc(C3CCCO3)s2)c1 (configuration not stated)	11.2µM*	?	2.82µM*	2.24µM*	15.1µM*
CCCOc1ccc(C(=O)Nc2cc(-c3nc4ccccc4[nH]3)ccc2C)cc1	-2.5%	.	.	.	?
O=C(CSc1nc2c(cnn2-c2ccc(F)cc2)c(=O)[nH]1)Nc1ccc(Br)cc1	-4.3%	.	.	.	-6.2%
Cn1cccc1C(=O)OCC(=O)NCc1ccc2c(c1)OCO2	.	5.3%	-3.3%	0.3%	.
Cc1ccc(C2=CC(c3cccs3)n3nnnc3N2)cc1 (configuration not stated)	14.9%	3.1%	5.01µM*	?	-26.1%
Cc1csc2nc(-c3cccc(NC(=O)c4c(F)cccc4F)c3)cn12	.	.	.	.	21.3µM*
SMILES	SMN2 splice enh	ELG1 genotox	NPC1 prom act	Rab9 promoter act	FLuc counter
O=C(NC(=S)Nc1cc(-c2nc3ccccc3[nH]2)ccc1Cl)c1ccc2c(c1)OCO2	26.7%	2.6%	-1.4%	2.2%	6.75µM*
CCN1CCN(Cc2nc3cc(NC(=O)c4cccc([N+](=O)[O-])c4)ccc3n2CC)CC1	.	.	.	.	-6.0%
Cc1ccc(CCNC(=O)c2ccc3c(c2)nc2n3CCOC2)cc1	.	.	.	.	-17.9%
CCc1ccc(C(=O)Nc2nc3ccccc3[nH]2)cc1	.	?	0.1µM*	?	0.107µM*
C=CCn1c(O)c(N=NC(=O)CNC(=O)Cc2ccccc2)c2ccccc21	.	1.9%	0.2%	-0.6%	-2.1%
O=C(O)c1ccccc1-c1ccccc1C(=O)Nc1cccc(-c2nc3ccccc3o2)c1	.	5.8%	-0.2%	-3.8%	8.49µM*
N=c1oc2c3c4c(cc2cc1C(=O)Nc1ccccc1)CCCN4CCC3	10µM*	?	?	?	1.9µM*
Cc1ccc(NC(=O)CSCc2ccco2)cc1	12.6µM*	?	?	3.98µM*	15.1µM*
Cc1ccc(-c2cc(C(=O)N3CCOCC3)no2)cc1	.	?	0.316µM*	0.316µM*	0.536µM*
O=C(Nc1ccccc1F)c1ccc(-c2ccccc2)s1	?	.	.	.	1.51µM*
Cc1ccc(Cl)cc1NC(=O)C(=O)N/N=C/c1ccc2c(c1)OCO2	.	?	-1.4%	-3.1%	5.6%
Clc1ccc(CN2CCCN(Cc3ccc(Cl)cc3)C2c2cc3ccccc3c3ccccc23)cc1	-26.7%[9.22 µM]	.	.	.	.
CC1CCN(CC(=O)Nc2ccc3c(c2)OCO3)CC1	.	5.8%	12.4%	14.9%	-9.6%
COc1cc(OC)c2c(=O)cc(-c3ccccc3)oc2c1	.	23.1µM*	?	?	5.36µM*
Cc1ccc(-c2nc3ncccc3o2)cc1NC(=O)c1ccc(-c2ccc(Cl)cc2)o1	-8.7%	.	.	.	-2.4%
Cc1ccc(C(=O)C(C)OC(=O)C2CCN(c3ccc(C(F)(F)F)cn3)CC2)cc1C (configuration not stated)	.	6.4%	2.9%	0.5%	-43.5%
CSc1nsc(N/N=C/c2ccccc2)c1C#N	29.2%	-12.2%	28.4%	22.7%	?
O=C1ON=C(c2cccc([N+](=O)[O-])c2)/C1=C/c1ccc(O)cc1	-10.1%	?	-1.8%	-8.3%	16.9µM*
Cc1ccc(-c2nnc(-c3cc(C)on3)o2)cc1	.	3.26µM*	0.794µM*	0.562µM*	1.51µM*
O=C(/C=C/c1ccc(F)cc1)Nc1cccc(S(=O)(=O)N2CCOCC2)c1	.	-7.0%	.	.	.
CCCN1CCN(C(=O)CCc2nnc3ccc(N4CCN(c5cccc(OC)c5)CC4)nn23)CC1	.	-4.6%	-1.6%	-3.0%	1.3%
